Test results as given in PubChem BioAssay AID652057 (Broad Institute, 2013).
About 1,000 (71%) of roughly 1,400 compounds were called active. How the calls were made is not given here. The set was probably picked from earlier hits. A selection follows. Entries with a potency or affinity are not part of this list.

Test: blockers of HIV-1 envelope-mediated cell-cell fusion – cherry-pick, dose response (AID 652057)
Conditions: HeLa-JRFL Env/CEM21 cell fusion, luciferase; series mostly up to 35 µM

Activity change, negative = inhibition, inactive:
CCOc1ccc(-c2cc(CCCC(=O)Nc3cccc(OC)c3)no2)cc1, O=C(Cc1ccc(Cl)cc1Cl)Nc1ccncc1, C[C@@H]1CN([C@@H](C)CO)C(=O)c2cc(NS(=O)(=O)c3ccccc3)ccc2O[C@H]1CN(C)Cc1ccc(Oc2ccccc2)cc1, Cc1onc(-c2ccccc2)c1C(=O)Nc1ccc(Br)cc1Cl, Cc1onc(-c2ccccc2)c1C(=O)NC(=S)NNC(=O)c1ccc(O)cc1, O=C(C[C@@H]1C[C@@H]2c3cc(NC(=O)C4CCC4)ccc3O[C@@H]2[C@@H](CO)O1)NCC(F)(F)F, Cc1ccc(S(=O)(=O)N(C)c2ccc(C(=O)N3CCN(Cc4ccc5c(c4)OCO5)CC3)cc2)cc1, c1ccc2c(c1)OCC(CNc1ncnc3nc[nH]c13)O2 (stereo unspecified), Cc1nc2sc(C(c3ccco3)N3CCC(Cc4ccccc4)CC3)c(O)n2n1 (stereo unspecified), Cc1cc(C)c(CN2CCN(C(=O)Cn3cnc4c(NCc5ccccc5)ncnc43)CC2)c(C)c1, N#Cc1c(NCc2ccccc2)ccnc1NCc1cccnc1, C[C@H]1CN([C@@H](C)CO)C(=O)c2cccc(NC(=O)Nc3ccc(C(F)(F)F)cc3)c2O[C@H]1CN(C)S(=O)(=O)c1ccccc1, C[C@@H]1CN([C@@H](C)CO)C(=O)c2cc(C3=CCCC3)cnc2O[C@@H]1CN(C)Cc1ccc(C(=O)O)cc1, Cc1cc(C(=O)NC2CCCc3c2cnn3-c2ccc(C(C)(C)C)cc2)nn1C (stereo unspecified), c1coc(CNc2c3c(nc4ccccc24)CCC3)c1, C[C@H](CO)N1C[C@H](C)[C@@H](CN(C)S(=O)(=O)c2ccc(F)cc2)Oc2ccc(NS(=O)(=O)c3cn(C)cn3)cc2CC1=O, O=C(c1cc(COc2cccc(C(F)(F)F)c2)on1)N1CCC(c2ccncc2)CC1, CCC(=O)N(C)C(c1ccccc1Cl)c1nnnn1-c1c(C)cccc1C (stereo unspecified), O=C(c1ccc(S(=O)(=O)Nc2ccc(F)cc2)cc1)N1CCN(C(=O)c2ccco2)CC1, Cc1cc(C)nc(/N=C(\N)Nc2ccc(CC(=O)OC(C)C)cc2)n1, O=C(Nc1ccc(CN2CCOCC2)cc1)c1ccc(-c2cccc(Cl)c2)o1, C#CCn1c(=O)c2c(ncn2C)n(C)c1=O, CCNC(=O)C[C@@H]1CC[C@@H]2[C@@H](COc3ccc(NC(=O)Cc4cccs4)cc3C(=O)N2C)O1, CCNC(=O)C[C@H]1CC[C@@H]2[C@@H](COc3ccc(NC(=O)Cc4cccs4)cc3C(=O)N2C)O1, COCC(=O)Nc1ccc2c(c1)C(=O)N(C)[C@H]1CC[C@H](CC(=O)NC3CCCC3)O[C@H]1CO2, Cc1nn(C)cc1NC(=O)C[C@H]1CC[C@@H]2[C@@H](COc3ccc(NC(=O)C4CCC4)cc3C(=O)N2C)O1, CCNC(=O)Nc1ccc2c(c1)C(=O)N(C)[C@@H]1CC[C@@H](CC(=O)NCC3CCCCC3)O[C@@H]1CO2, CN1C(=O)c2cc(NC(=O)NC3CCCC3)ccc2OC[C@@H]2O[C@H](CC(=O)NC3CCC3)CC[C@@H]21, COc1ccc(OC)c(NC(=O)COc2ccc3c(c2)CCC3)c1, Cc1ccc(S(=O)(=O)N(C)C[C@@H]2Oc3ccc(NS(=O)(=O)c4ccc(Cl)cc4)cc3C(=O)N([C@@H](C)CO)C[C@H]2C)cc1, Cc1ccc(S(=O)(=O)Nc2ccc3c(c2)C(=O)N([C@H](C)CO)C[C@@H](C)[C@H](CN(C)S(=O)(=O)c2ccc(F)cc2)O3)cc1, CCNC1CCC(Nc2ccnc3cc(Cl)ccc23)CC1 (stereo unspecified), COc1ccc(NS(=O)(=O)c2cccc(C(=O)NNC(=O)CNC(=O)c3ccc(C)cc3)c2)cc1, CC(=O)Nc1ccc(C(=O)OCC(=O)NC(=O)NCc2ccccc2)cc1, Cc1ccc(-n2nnnc2SCn2nnc3ccccc3c2=O)c(C)c1, COc1ccccc1CN(C)C(=O)CN1CCN(C(=O)c2cccs2)CC1, C[C@@H]1CN([C@@H](C)CO)S(=O)(=O)c2ccc(-c3ccc(F)cc3)cc2O[C@H]1CN(C)C(=O)C1CCCCC1, CC(=O)OC1c2ccccc2C(=O)N1c1ccccc1C (stereo unspecified), CNC[C@H]1Oc2c(NC(=O)Nc3cccc4ccccc34)cccc2C(=O)N([C@H](C)CO)C[C@H]1C, Cc1sc2ncnc(N3CCN(S(=O)(=O)c4ccc(Br)cc4)CC3)c2c1C, COc1cc(-c2cc(OC)c(O)c(OC)c2)cc(OC)c1O, O=C(Nc1ccc(F)cc1)Nc1ccc2c(c1)[C@@H]1C[C@H](CC(=O)N3CCCCC3)O[C@H](CO)[C@@H]1O2, COC(=O)C[C@H]1C=C[C@H](NC(=O)c2ccccn2)[C@@H](CO)O1, O=C(C[C@@H]1C=C[C@@H](NC(=O)c2ccccc2)[C@H](CO)O1)NCc1ccc(Oc2ccccc2)cc1, COc1ccc(CCCC(=O)NCCc2ccccc2)c(C)c1, COc1ccccc1-c1c(-c2ccc(O)cc2O)n[nH]c1C(F)(F)F, COCc1[nH]nc2c1C(c1ccc(F)cc1)N(Cc1ccccc1)C2=O (stereo unspecified), C=CCNc1nc2c(c(=O)n(C)c(=O)n2C)n1CCCCCC, CNc1nc2c(c(=O)n(C)c(=O)n2C)n1Cc1ccccc1, CCCCn1c(CN(C)Cc2ccccc2)nc2c1c(=O)n(C)c(=O)n2C, CC(C)NC(=O)N(C)C[C@@H]1Oc2ccc(NC(=O)C3CC3)cc2CC(=O)N([C@H](C)CO)C[C@H]1C, CC(C)NC(=O)N(C)C[C@@H]1Oc2ccc(NC(=O)C3CC3)cc2CC(=O)N([C@@H](C)CO)C[C@@H]1C, Cc1cc(Oc2ccc(C#N)cc2)nc(NCc2ccccc2)n1, c1ccc(CSc2nnc([C@@H]3CCCN3)o2)cc1, COc1ccc(/C(C)=N/NC(=O)c2cccc(S(=O)(=O)N3CCCC3)c2)c(O)c1 -20.9% [at 8 µM], CCCCCn1c(C(C)NC(=O)CCC)nc2ccccc21 (stereo unspecified), COc1ccc(C(O)c2nc3ccccc3n2C)cc1OC (stereo unspecified), CCN1CCN(S(=O)(=O)c2ccc(Cl)c(C(=O)Nc3ccccc3N3CCCC3)c2)CC1, CCNc1ncnc2c1cnn2C1CCCO1 (stereo unspecified), CCOc1ccccc1CNc1ncnc2ccc(-c3c(C)noc3C)cc12, Nc1ccc(O)cc1C(=O)OCC(=O)c1ccc(C2CCCCC2)cc1, Cc1nc2ccccc2n1CC(=O)NCc1ccccc1, CC(C)CN(C(=O)c1ccc(S(=O)(=O)N2CCCCC2)cc1)C1CCS(=O)(=O)C1 (stereo unspecified), CCCCCCCCCCOC(=O)Cn1c(COc2ccccc2OC)[n+](C)c2ccccc21, CNC[C@@H]1Oc2c(N)cccc2C(=O)N([C@@H](C)CO)C[C@@H]1C, Cc1ccc(-n2ncc3c(N4CCN(c5ccccc5)CC4)ncnc32)c(C)c1, Cc1ccc2c(c1)c1c3n2CCN(CC(N)=O)C3CCC1 (stereo unspecified), O=C(Nc1ccncc1)c1ccc(Cl)c(S(=O)(=O)N2CCc3ccccc32)c1, CC(OC(=O)c1ccc(NC(=O)CC#N)cc1)C(=O)NCCC1=CCCCC1 (stereo unspecified), CC(=O)c1c(C)[nH]c(C(=O)OCCCCN2C(=O)c3ccccc3C2=O)c1C, CC(=O)c1c(C)[nH]c(C(=O)OCC(=O)Nc2c(C)cccc2C)c1C, COc1ccc(S(=O)(=O)N2CCCCC2)cc1NC(=O)CCCOc1ccc(C)cc1, COc1ccc(S(=O)(=O)N2CCCCC2)cc1NC(=O)CN(Cc1ccco1)Cc1ccco1, COc1ccccc1C(=O)Nc1ccc2c(c1)OC[C@H](C)N(C(C)=O)C[C@H](C)[C@H](OC)CN(C)C2=O, COc1ccc(NC(=O)C(=O)NCC2CCCN2S(=O)(=O)c2cccs2)cc1 (stereo unspecified), CNC[C@@H]1Oc2ccc(NS(C)(=O)=O)cc2CC(=O)N([C@H](C)CO)C[C@H]1C, O=C(NCc1ccccc1)c1ccc(C(=O)NCc2ccccc2)cc1, O=C(CCNC(=O)c1ccc(Br)cc1)NNC(=O)COc1ccccc1F, O=C(C[C@@H]1C[C@@H]2c3cc(NC(=O)C4CCOCC4)ccc3O[C@@H]2[C@H](CO)O1)NCc1ccccc1F, O=C(C[C@@H]1C[C@@H]2c3cc(NC(=O)C4CCOCC4)ccc3O[C@@H]2[C@H](CO)O1)NCCc1ccccc1, CN(C)C(=O)C[C@H]1C[C@@H]2c3cc(NC(=O)NC4CCCCC4)ccc3O[C@@H]2[C@H](CO)O1, Cc1ccccc1-n1c(=O)c2ccccc2n2cnnc12, Cc1ccc(NS(=O)(=O)c2cc(C(=O)N(C)C3CCN(C)CC3)ccc2Cl)cc1Cl, Cc1nc2ccc(NC(=O)c3cc(S(=O)(=O)N(C)c4ccccc4)ccc3Cl)cc2s1, Cc1ccc(-n2nc3c(c2NC(=O)c2ccco2)CS(=O)C3)cc1 (stereo unspecified), CCN(CCn1cccn1)C(=O)CC1C(=O)NCCN1CCc1ccccc1 (stereo unspecified), O=C(CC1C(=O)NCCN1Cc1cccc(F)c1)NC1CCCCC1 (stereo unspecified), O=C(O)C[C@@H]1C=C[C@@H](NC(=O)Nc2ccccc2)[C@H](CO)O1, O=C(O)C[C@@H]1C=C[C@H](NC(=O)Nc2ccccc2)[C@H](CO)O1, COc1ccccc1S(=O)(=O)N[C@H]1CC[C@H](CC(=O)N2CCN(C)CC2)O[C@H]1CO, COc1ccccc1S(=O)(=O)N[C@H]1CC[C@@H](CC(=O)N2CCN(C)CC2)O[C@H]1CO, Nc1ccn([C@@H]2O[C@H](C(=O)NCc3ccc4c(c3)OCO4)[C@@H](O)[C@H]2O)c(=O)n1, Cc1ccc(S(=O)(=O)N[C@@H]2CC[C@H](CCNC(=O)c3ccccc3F)O[C@H]2CO)cc1, CCN(C1CCCCC1)S(=O)(=O)c1ccc(S(=O)(=O)NCc2ccncc2)cc1, CO[C@H]1CN(C)C(=O)c2ccc(NC(=O)C3CC3)cc2OC[C@@H](C)N(C(C)=O)C[C@@H]1C, CO[C@H]1CN(C)C(=O)c2ccc(NC(=O)Nc3cccc(F)c3)cc2OC[C@H](C)NC[C@H]1C, CCCC(=O)Nc1ccc2c(c1)OC[C@@H](C)N(C(=O)CN(C)C)C[C@H](C)[C@@H](OC)CN(C)C2=O, CO[C@@H]1CN(C)C(=O)c2ccc(NC(C)=O)cc2OC[C@@H](C)N(Cc2cncnc2)C[C@@H]1C, CO[C@H]1CN(C)C(=O)c2cc(NC(=O)C3CCOCC3)ccc2OC[C@H](C)N(Cc2nccs2)C[C@H]1C, CO[C@@H]1CN(C)C(=O)c2ccc(NS(C)(=O)=O)cc2OC[C@@H](C)N(C(=O)C2CCCCC2)C[C@H]1C, CCCC(=O)Nc1ccc2c(c1)OC[C@H](C)N(C(=O)CN(C)C)C[C@@H](C)[C@H](OC)CN(C)C2=O, CO[C@H]1CN(C)C(=O)c2ccc(NC(=O)Nc3cccc(F)c3)cc2OC[C@@H](C)N(C(C)=O)C[C@H]1C, CCCC(=O)Nc1ccc2c(c1)OC[C@H](C)N(Cc1ccncc1)C[C@H](C)[C@H](OC)CN(C)C2=O, CCC(=O)Nc1ccc2c(c1)C(=O)N(C)C[C@@H](OC)[C@H](C)CN(C(=O)CC)[C@@H](C)CO2, N#Cc1ccc(CSc2nnc(COc3ccccc3)n2-c2ccccc2)cc1, Cc1ccc(S(=O)(=O)N(C)C[C@H]2Oc3ccc(NC(=O)Nc4cccc5ccccc45)cc3C(=O)N([C@H](C)CO)C[C@@H]2C)cc1
